In PubChem BioAssay AID651674 (The Scripps Research Institute Molecular Screening Center, 2012):
Screen size: about 2,200 compounds; about 1,700 (77%) were called active.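 The calls were made as follows: active = mean inhibition across replicate wells exceeding the computed hit threshold (cut at about 13% in these data); inactive = the rest.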 The set was probably picked from earlier hits. Only a sample is shown.

target: Hepatocyte nuclear factor 4-alpha (Homo sapiens) (UniProt P41235); test: blockers of HNF4 self-association – biochemical, split-luciferase complementation, luminescence, counter-screen for ABHD5-PLIN5 interaction inhibitor project (AID 651674); conditions: HNF4 dimerization, at 4 µM, active compounds read high;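 also: light from luciferase halves that rejoin when HNF4 fusion proteins dimerize; 0% = DMSO only wells and the 100% control is not given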
Sequence (P41235 whole entry, looked up, the tested form may be a part): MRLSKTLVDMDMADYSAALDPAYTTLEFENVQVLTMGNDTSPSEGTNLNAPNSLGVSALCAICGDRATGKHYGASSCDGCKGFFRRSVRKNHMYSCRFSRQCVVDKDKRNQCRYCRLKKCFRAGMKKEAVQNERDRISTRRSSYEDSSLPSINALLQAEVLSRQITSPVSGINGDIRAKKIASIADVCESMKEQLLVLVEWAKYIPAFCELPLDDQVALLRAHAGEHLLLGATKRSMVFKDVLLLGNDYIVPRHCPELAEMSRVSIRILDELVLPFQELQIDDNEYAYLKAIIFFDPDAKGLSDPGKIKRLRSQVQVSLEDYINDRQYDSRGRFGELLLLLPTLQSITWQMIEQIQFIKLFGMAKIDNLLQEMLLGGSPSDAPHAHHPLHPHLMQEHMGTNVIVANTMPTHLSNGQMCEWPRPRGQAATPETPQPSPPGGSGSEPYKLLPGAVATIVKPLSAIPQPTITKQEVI

Compound | inhibition
CCc1nnc(NS(=O)(=O)c2ccc(N=Cc3c(O)n(-c4ccccc4)c(=O)[nH]c3=O)cc2)s1 | 33.6% (active)
CCOC(=O)[C@]12Cc3ccccc3[C@H]1N(C1CCCCC1)C(=O)c1cc(OC)ccc12 | 27.9% (active)
CN(C)CC1Oc2ccccc2OC1(O)c1ccccc1 (stereo not given) | 104% (active)
Cc1cccc(N2C(=O)NC(=O)/C(=C\c3cnn(-c4ccccc4)c3)C2=O)c1 | 68.7% (active)
COc1ccc(CN2C(=O)NC(=O)/C(=C\c3ccc(OC)c(OC)c3OC)C2=O)cc1 | 31.3% (active)
